Assay [1] in a line: NCI Yeast Anticancer Drug Screen. Data for the rad50 strain (AID 155).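 Note: 0% = growth of vehicle-only cultures of the same strain.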 As to conditions: S. cerevisiae rad50 strain growth inhibition; at 50.0 µM; hits give high values. The procedure, abridged:
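Compounds were tested on a yeast strain with an engineered DNA damage repair alteration; the reported value is growth inhibition normalised to vehicle treatment.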

The nature of assay [2]: NCI Yeast Anticancer Drug Screen. Data for the mec2-1 strain (AID 157). The note with it: S. cerevisiae mec2-1 strain, at 50.0 µM, hits give high values. The procedure, abridged:
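mec2-1 yeast strain, carrying an alteration in DNA damage repair or cell cycle control, was exposed to compounds; growth inhibition was measured relative to vehicle-treated controls.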

Assay [3] is described as follows: NCI Yeast Anticancer Drug Screen. Data for the sgs1 mgt1 strain (AID 161).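 Note: 0% = growth of cultures given vehicle only.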 The note with it: S. cerevisiae sgs1 mgt1 strain, at 50.0 µM, hits give high values. The method in brief: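 Yeast cells carrying a defined DNA-repair defect were exposed to test compounds. Growth inhibition was measured relative to vehicle-treated controls.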
A short description of assay [4]: NCI Yeast Anticancer Drug Screen. Data for the cln2 rad14 strain (AID 165).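 Note: 0% = growth equal to vehicle treated cultures.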 As to conditions: S. cerevisiae cln2 rad14 strain, at 50.0 µM, hits give high values. The procedure, abridged: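 Yeast carrying cln2 and rad14 alterations (cell cycle control and DNA damage repair) were exposed to compounds. Growth inhibition was measured against vehicle-treated controls.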

The nature of assay [5]: NCI Yeast Anticancer Drug Screen. Data for the bub3 strain (AID 167). The note with it: S. cerevisiae bub3 mutant strain, at 50.0 µM, hits give high values. The procedure, abridged:
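Growth of a checkpoint-deficient yeast mutant is measured after compound exposure. Values represent inhibition relative to vehicle.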

Assay [6] is described as follows: NCI Yeast Anticancer Drug Screen. Data for the mlh1 rad18 strain (AID 175). As to conditions: S. cerevisiae mlh1 rad18 strain growth inhibition; at 50.0 µM; hits give high values. The procedure, abridged:
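Growth inhibition of the yeast strain was measured after compound exposure and expressed relative to vehicle-treated controls. The strain carries defined defects in DNA damage repair.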

Each structure is given as a SMILES string. Compounds without any hit were thinned out: in the full panel of roughly 79,000, 15% have a hit. Values without a mark were called inactive. Calls of active or inactive are those of the source. Cut-off read from the data, not from the text of the source: active = growth inhibition above about 70%; inactive = the rest.

These results are taken from PubChem BioAssay (NCI).

Regarding `COc1ccc(/C=C/C(=O)c2sc(NC(=S)NC(=O)c3ccc(Cl)cc3)nc2C)cc1OC`, the growth inhibition in assay [1] is 16.2%; in assay [2] it was 13.2%; in assay [3] it was 28.6%; in assay [4], 9.8%; in assay [5] it was -1.6%; in assay [6] it was 7.2%.

Consider `CCOC(=O)CNC(=O)C(Cc1ccccc1)NC(=O)c1ccccc1[N+](=O)[O-]` (stereo unspecified), for which the growth inhibition is 22.8% in assay [1]; 14.3% in assay [2]; 16% in assay [3]; 15.8% in assay [4]; -1.25% in assay [5]; 15.8% in assay [6].

As to `Nc1[nH]c(=S)nc2snnc12`, the growth inhibition is 3% in assay [1]; -6.6% in assay [2]; 9.4% in assay [3]; 11.2% in assay [4]; 3.1% in assay [5]; 14.8% in assay [6].

In the case of `CCOc1ccc2nc(NC(=O)C(=O)C3C(=O)C(CC4C(=O)c5ccccc5C4=O)C(=O)CC3(C)C)sc2c1` (stereo unspecified), the growth inhibition in assay [1] was 31.4%; in assay [2], -1.1%; in assay [3], 14.3%; in assay [4] it was -29.8%; in assay [5] it was -29.4%; in assay [6] it was 8.9%.

For the compound `O=C(O)C(Br)Cc1cccc([N+](=O)[O-])c1` (stereo unspecified), the growth inhibition was 9.4% in assay [1]; -9.35% in assay [2]; 10.6% in assay [3]; -5.65% in assay [4]; 3.45% in assay [5]; 17.7% in assay [6].

For `CCOC(=O)C(C)F` (stereo unspecified), the growth inhibition in assay [1] is 6.1%; in assay [2], -26.1%; in assay [3], 1.55%; in assay [4], -1.15%; in assay [5], -8.45%; in assay [6], 3.75%.

With `Cc1cccc(N=C2NC(=O)C(CC(=O)Nc3ccccc3Cl)S2)c1` (stereo unspecified), the growth inhibition was -16.8% in assay [1]; -35.8% in assay [2]; 12.8% in assay [3]; 7.45% in assay [4]; 0.95% in assay [5]; -1.55% in assay [6].

Take `COC1/C=C\OC2(C)Oc3c(C)c(O)c4c(O)c(c5c(c4c3C2=O)NC2(CCN(C)CC2)N=5)=NC(=O)/C(C)=C\C=C\C(C)C(O)C(C)C(O)C(C)C(OC(C)=O)C1C` (stereo unspecified): the growth inhibition in assay [1] was 2.85%; in assay [2], 3%; in assay [3] it was -1%; in assay [4], 10.3%; in assay [5], 7%; in assay [6], 3.25%.

As for `CN1C(C)(C)CC(CN2c3ccccc3Sc3ccccc32)C1(C)C` (stereo unspecified), the growth inhibition is 34.2% in assay [1]; 6.8% in assay [2]; 37.9% in assay [3]; -19.3% in assay [4]; 27.9% in assay [5]; 45.2% in assay [6].

In the case of `CCN1C(=O)CCN(S(=O)(=O)c2ccc(-n3nc(C)cc3C)cc2)C1=S`, the growth inhibition is -5.55% in assay [1]; -8.45% in assay [2]; -9.15% in assay [3]; -46.4% in assay [4]; 1.7% in assay [5]; -2.3% in assay [6].

As to `Cc1nc2cc(Nc3ccccc3C(=O)O)ccc2s1`, the growth inhibition in assay [1] is -43.3%; in assay [2], -36.6%; in assay [3], -50.6%; in assay [4] it was -0.7%; in assay [5], -22.2%; in assay [6] it was -25.9%.

Take `N#Cc1ccc(C=NC23CC4CC(CC(C4)C2)C3)cc1`: the growth inhibition in assay [1] is -12%; in assay [2], -10%; in assay [3] it was -6.7%; in assay [4], 2.4%; in assay [5], -2%; in assay [6], -4.1%.

On to `CC(=O)OC/C=C/CN(C)C`, for which the growth inhibition in assay [1] was 9.3%; in assay [2], 4.6%; in assay [3], -7.25%; in assay [4] it was 7.8%; in assay [5], -6.2%; in assay [6], 16.5%.

With `Cn1nnc(CC[N+]2(C)CCOCC2)n1`, the growth inhibition was -3.35% in assay [1]; 3.45% in assay [2]; -3.35% in assay [3]; -24.5% in assay [4]; 6.05% in assay [5]; 3.9% in assay [6].

On to `CC(OC(=O)CC(c1ccccc1)N1CCCCC1)c1ccccc1` (stereo unspecified), for which the growth inhibition was 64.7% in assay [1]; 1.3% in assay [2]; 41.1% in assay [3]; 5.3% in assay [4]; 57.5% in assay [5]; 33.9% in assay [6].

For the compound `O=C1c2ccccc2C(=O)c2c1ccc(C1C(=O)c3ccccc3C1=O)c2-c1c(C2C(=O)c3ccccc3C2=O)ccc2c1C(=O)c1ccccc1C2=O`, the growth inhibition in assay [1] was -18.4%; in assay [2] it was -16.8%; in assay [3] it was -35.5%; in assay [4], -17.5%; in assay [5], -33.1%; in assay [6] it was 4.15%.

For the compound `CC(=O)Nc1cc(C(C)=O)ccc1O`, the growth inhibition in assay [1] is 0.95%; in assay [2], -0.5%; in assay [3], -3.95%; in assay [4], -32.7%; in assay [5] it was -14%; in assay [6] it was 6.6%.

For `CC(=O)OCC(C)Cc1ccc(C(C)(C)C)cc1` (stereo unspecified), the growth inhibition in assay [1] was 3%; in assay [2], 0.3%; in assay [3], 0.7%; in assay [4], -4%; in assay [5] it was 9.6%; in assay [6], -2.4%.

`O=C(O)C1(C(=O)O)CC2C3C=CC(C3)C2C1` (stereo unspecified): the growth inhibition in assay [1] was -7.75%; in assay [2], -11.7%; in assay [3], 0.35%; in assay [4], -48.8%; in assay [5] it was 18.8%; in assay [6] it was 20.5%.

Consider `CCOC(=O)C(Cc1ccc([N+](=O)[O-])cc1)(Cc1ccc([N+](=O)[O-])cc1)C(=O)OCC`, for which the growth inhibition in assay [1] is -8.9%; in assay [2] it was -0.75%; in assay [3], -15.3%; in assay [4] it was -8.95%; in assay [5] it was -25.6%; in assay [6] it was -17.2%.

As to `C[C@]1(CO)[C@H]2CC[C@@]34C=C[C@@](CO)(CC[C@H]3[C@]2(C)CC[C@H]1O)C4`, the growth inhibition is 5.45% in assay [1]; 1.05% in assay [2]; 39.6% in assay [3]; 6.4% in assay [4]; 11.7% in assay [5]; -48.4% in assay [6].

For the compound `Nc1nnnn1-c1cccc(Cl)c1`, the growth inhibition was 7.5% in assay [1]; 0.35% in assay [2]; 1.6% in assay [3]; -18.8% in assay [4]; -2.4% in assay [5]; 10.6% in assay [6].

For `CNc1ncnc2nc[nH]c12`, the growth inhibition in assay [1] was 16.2%; in assay [2], -6.85%; in assay [3] it was 2.9%; in assay [4], -3.15%; in assay [5], -8.5%; in assay [6] it was 14.9%.

Consider `C/C=C/C=C1/OC(C)=C(C(=O)OCC)C1=O`, for which the growth inhibition in assay [1] is 7.95%; in assay [2] it was -15.6%; in assay [3], 6.55%; in assay [4], 11.4%; in assay [5] it was -8.95%; in assay [6], -1.9%.

Regarding `C/C(CC(=O)Nc1ccc(Cl)cc1)=N\NC(=O)C[n+]1ccccc1`, the growth inhibition in assay [1] is 1.35%; in assay [2], -17.6%; in assay [3], 11.2%; in assay [4], 16.6%; in assay [5], -12.5%; in assay [6], -8.6%.

Consider `CCCCCCCCCCCCCCCCCCc1c(C)cc(C)cc1C`, for which the growth inhibition was 3.7% in assay [1]; 23.2% in assay [2]; 3.7% in assay [3]; 33.3% in assay [4]; 3.55% in assay [5]; 4.3% in assay [6].

Turning to `CCC1=C[C@H]2CN(CCc3c([nH]c4ccccc34)[C@@](C(=O)OC)(c3cc4c(cc3OC)N(C)[C@H]3[C@@](O)(C(=O)NC)[C@H](OC(C)=O)[C@]5(CC)C=CCN6CC[C@]43[C@@H]65)C2)C1`, the growth inhibition in assay [1] was 2.65%; in assay [2], -1.75%; in assay [3] it was 12.8%; in assay [4], -2.05%; in assay [5], 16.4%; in assay [6], -12.4%.

Take `CC(=S)NNC(=O)c1ccncc1`: the growth inhibition in assay [1] is -14.1%; in assay [2], 6.05%; in assay [3], -8.2%; in assay [4], -1.15%; in assay [5] it was -20.1%; in assay [6], -14.9%.

With `C=CCN(CC=C)CCNc1cc(C)nc(/N=C(\N)Nc2ccc(Cl)c(Cl)c2)n1`, the growth inhibition in assay [1] is 94.7% (active); in assay [2] it was 94.2% (active); in assay [3], 96.8% (active); in assay [4], 87% (active); in assay [5], 94.7% (active); in assay [6] it was 97.9% (active).

With `O=S(=O)(Cl)c1cccc2c(S(=O)(=O)Cl)cccc12`, the growth inhibition was 7% in assay [1]; 2.15% in assay [2]; 15.4% in assay [3]; -40.5% in assay [4]; -10.4% in assay [5]; 16.2% in assay [6].

In the case of `CCOC(C[N+](C)(C)C)OCC`, the growth inhibition in assay [1] is 9.7%; in assay [2], -25.6%; in assay [3], 2.4%; in assay [4] it was 8%; in assay [5], 30%; in assay [6], 0.3%.

`COC(=O)C1CC(=C(C)C)CCC1=O` (stereo unspecified): the growth inhibition in assay [1] is 11.1%; in assay [2], 2.15%; in assay [3] it was 0.4%; in assay [4] it was 11.2%; in assay [5], 8.7%; in assay [6], -1.7%.

For `Cc1cc(N(CCC#N)CCC#N)ccc1/C(N=Nc1ccccc1)=N\NC(=O)c1cc(Cl)ccc1O`, the growth inhibition in assay [1] was 18.8%; in assay [2] it was 9.8%; in assay [3], 2.7%; in assay [4], -3%; in assay [5], -17.4%; in assay [6], 30.9%.

On to `Cc1ccc([N+](=O)[O-])c2c(NCCC[N+](C)(C)[O-])ccnc12`, for which the growth inhibition in assay [1] is 35.9%; in assay [2], -18.1%; in assay [3], 20.6%; in assay [4] it was 14.2%; in assay [5], -24.7%; in assay [6] it was 4.4%.

In the case of `O=C(NNC(=O)c1ccc2ccccc2c1)c1cccc(Br)c1`, the growth inhibition in assay [1] was -21.1%; in assay [2], -20.6%; in assay [3] it was -6.55%; in assay [4], 10.1%; in assay [5], -5.6%; in assay [6], -7.95%.

Regarding `CCCCCC(O)c1ccc2c(c1)OCO2` (stereo unspecified), the growth inhibition in assay [1] is 13.8%; in assay [2] it was 12.9%; in assay [3] it was 10.4%; in assay [4], 2.2%; in assay [5], -8.85%; in assay [6], 0%.
